Measurements: PubChem BioAssay (NCI)
Compounds without any hit were thinned out: in the full panel of roughly 79,000, 15% have a hit. Values without a mark were called inactive. Activity calls are given as the source filed them. Rule as the data show it: active = growth inhibition above about 70%; inactive = the rest.

Assay: NCI Yeast Anticancer Drug Screen. Data for the rad50 strain (AID 155);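 also: 0% = growth of vehicle-only cultures of the same strain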
Settings: S. cerevisiae rad50 strain growth inhibition, stronger effect = higher value
Procedure: Growth inhibition of yeast strains with defined genetic alterations is measured as a screen for potential anti-cancer activity. Selected strains with alterations in DNA damage repair or cell cycle control were exposed to compounds and growth inhibition was measured relative to vehicle treated controls. The strain used in this assay is rad50

[1] = at 5.0 µM (retest, dose inferred, filed as 0.5)
[2] = at 50.0 µM (retest, dose inferred, filed as 5.0)

Row | SMILES | growth inhibition (at 1.2 µM) | growth inhibition (at 3.7 µM) | growth inhibition [1] | growth inhibition (at 11.0 µM) | growth inhibition (at 33.0 µM) | growth inhibition [2] | growth inhibition (at 50.0 µM) | growth inhibition (at 100.0 µM)
1 | C[C@]12CCC3[C@@H](CC[C@@H]4c5nonc5CC[C@]34C)C1CCC2=O (stereo partly specified) | 14% | 18% | 27% | 65% | 80% (active) | 67% | 87.3% (active) | 87% (active)
2 | COc1cccc2c1C(=O)c1c(O)c3c(c(O)c1C2=O)C[C@@](O)(C(C)=O)C[C@@H]3OC1CC(N)C(OC2CC(O)C(O)C(C)O2)C(C)O1 (stereo partly specified) | 1% | 10% | 36% | 17% | 28% | 83% (active) | 76.8% (active) | 59%
3 | O=C1c2ccccc2C(=O)C(Cl)C1Cl (stereo unspecified) | 5% | 36% | 29% | 98% (active) | 99% (active) | 99% (active) | 99.2% (active) | 99% (active)
4 | COc1cc2ccccc2c2cc([N+](=O)[O-])oc12 | 79% (active) | 88% (active) | 75% (active) | 92% (active) | 91% (active) | 76% (active) | 78.2% (active) | 88% (active)
5 | [C](#Cc1ccccc1)[Hg][C]#Cc1ccccc1 |  |  | 65% |  |  | 99% (active) | 98.8% (active) | 
6 | CC(=O)OC1CCC2(C)C3CCC4(C)C(OC(=O)c5ccccc5)CCC4C3CC(Br)C2(O)C1 (stereo unspecified) |  |  | 35% |  |  | 56% | 87.1% (active) | 
7 | c1ccc(P(CC[As](c2ccccc2)c2ccccc2)CC[As](c2ccccc2)c2ccccc2)cc1 |  |  | 95% (active) |  |  | 95% (active) | 89% (active) | 
